Source: PubChem BioAssay (Tox21)
Records with an inconclusive call do not appear. Values without a mark were called inactive. The source made the active and inactive calls. Unless noted, the call rests on the fitted dose curve.

test: p53 small molecule agonists, cell-based qHTS assay with rat liver microsomes: qHTS cell viability counter screen (AID 1963580); details: p53RE-bla HCT-116 + rat microsomes, ATP viability, 16 h; series mostly up to 66 µM; activity change, negative = cytotoxicity: at the top concentration; further: nearly all actives have a fitted effect of over 45% in size; further: potency means the concentration at half of the fitted maximal effect
Summary of the method: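 Rat liver microsome (0.5 mg/mL final) and NADPH (0.5 mg/mL final) co-incubation with compounds for 16 h at 37 C on HCT-116 p53RE-bla cells; cytotoxicity taken from intracellular ATP luminescence.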
On the % scale 0 is the no-effect control and ±100 the full control effect.

In order of rising “activity change, negative = cytotoxicity” value:
1. NC(=O)N1C(=O)C(C(=O)c2cc(Cl)cs2)c2cc(F)c(Cl)cc21 (stereo not drawn)  -19.1%
2. Oc1ccc2c(c1)-c1ccccc1C2  -10.3%
3. CCCCCCCCCCCCN1CCCCCC1=O  -9.55%
4. O=C1CCCc2c1cc1ccc3cccc4ccc2c1c34  -6.71%
5. CC1=CC(C)C(C=O)C(C)C1 (stereo not drawn)  -4.18%
6. O=C(O)C1(C(=O)Nc2ccc(Cl)cc2Cl)CC1  -0.855%
7. CC(C)(C)c1cc(/C=C2\SC(=N)NC2=O)cc(C(C)(C)C)c1O  -0.117%
8. O=C(O)COc1ccc2ccccc2c1  -0.0601%
9. O=S(=O)(Oc1ccc(Cl)cc1)c1ccccc1  -0.0489%
10. CNCc1cc(F)ccc1Oc1ccc(Cl)c(Cl)c1  0.553%
11. CCN(Cc1cccnc1)C(=O)c1cccc(Cl)c1[C@]1(C)C(=O)N(Cc2ccc(OC)cc2OC)c2ccc(Cl)cc21  2.26%
12. CSC(=O)c1cccc2nnsc12  2.49%
13. Cc1oc(-c2ccccc2)nc1CCOc1cccc2c1ccn2CCC(=O)O  3.14%
14. O=C(O)c1c2ccccc2cc2ccccc12  8.35%

In order of falling “activity change, negative = cytotoxicity” value:
1. CN(C)CCN(Cc1ccccc1)c1ccccn1  12.7% [at 30.3 µM]
2. Cc1coc2ccccc2c1=O  4.09% [at 30.3 µM]
3. NS(=O)(=O)c1ccc(C(=O)O)cc1  3.1% [at 30.3 µM]
4. Cc1c(-c2ccccc2)oc2c(C(=O)OCCN3CCCCC3)cccc2c1=O  1.49% [at 30.3 µM]
5. CC(=O)OCC(=O)[C@@]1(O)[C@H](OC(C)=O)C[C@H]2[C@@H]3CCC4=CC(=O)C=C[C@]4(C)[C@@]3(F)[C@@H](O)C[C@@]21C  1.49% [at 30.3 µM]
6. COc1ccc(S(=O)(=O)Nc2nnc(CC(C)C)s2)cc1  1.35% [at 30.3 µM]
7. CCOC(=O)C1=C(C)NC(C)=C(C(=O)OCC)C1c1ccccc1/C=C/C(=O)OC(C)(C)C  1.22% [at 30.3 µM]
8. COc1cc(-c2ccc(=O)[nH]n2)ccc1OC(F)F  1.18% [at 30.3 µM]
9. CC(=O)/C=C/C=C1/C2CCC(C2)C1(C)C (stereo not drawn)  0.471% [at 30.3 µM]
10. COc1ccc(/C=C/c2cc(OC)cc(=O)o2)cc1  -0.883% [at 30.3 µM]
11. CCC[C@@H]1C[C@@H](C(=O)N[C@@H]([C@H]2O[C@H](SC)[C@H](O)[C@@H](O)[C@H]2O)[C@@H](C)O)N(C)C1  -2.88% [at 30.3 µM]
12. CCOc1ccccc1OCC1CNCCO1 (stereo not drawn)  -4.02% [at 30.3 µM]
13. O=c1[nH]c(=O)n([C@H]2C[C@H](O)[C@@H](CO)O2)cc1F  -5.24% [at 30.3 µM]
14. CCCCC/C=C\C/C=C\CCCCCCCC(=O)NC(C)c1ccccc1 (stereo not drawn)  -13% [at 30.3 µM]
15. CCCNC(C)C(=O)Nc1c(C)csc1C(=O)OC (stereo not drawn)  -18.8% [at 30.3 µM]
16. CCCCCCCCCCCCCCCCCCNC(=O)OC1CCN(C(=O)OC[C@H](COC(=O)N(Cc2cccc[n+]2CC)C(=O)c2ccccc2OC)OC)CC1  -19.2% [at 30.3 µM]

In the case of CC(C)(C)CC(C)(C)c1ccccc1O, the Potency is reported as 41 µM (active).
With CCc1c2c(nc3ccc(OC(=O)N4CCC(N5CCCCC5)CC4)cc13)-c1cc3c(c(=O)n1C2)COC(=O)[C@]3(O)CC the Potency was 1.26 µM (active).

test: p53 small molecule agonists, cell-based qHTS assay: qHTS cell viability counter screen (AID 1963581); details: p53RE-bla HCT-116 viability, ATP luminescence, 16 h; series mostly up to 66 µM; activity change, negative = cytotoxicity: at the top concentration; further: nearly all actives have a fitted effect of over 45% in size
Summary of the method: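 Multiplexed with the reporter read, a CellTiter-Glo step (30 min, room temperature) gauges ATP-based viability of HCT-116 p53RE-bla cells after 16 h compound incubation at 37 C.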

In order of falling “activity change, negative = cytotoxicity” value:
1. Cc1oc(-c2ccccc2)nc1CCOc1cccc2c1ccn2CCC(=O)O  21.5%
2. O=C(O)COc1ccc2ccccc2c1  12.1%
3. ClCCOCCOCCCl  7.04%
4. O=C(O)C1(C(=O)Nc2ccc(Cl)cc2Cl)CC1  0.442%
5. NC(=O)N1C(=O)C(C(=O)c2cc(Cl)cs2)c2cc(F)c(Cl)cc21 (stereo not drawn)  -1.26%
6. OCCCCCO  -1.94%
7. OCCCS  -5.48%
8. CCc1ncc(C)[nH]1  -5.59%
9. Cc1cc(NC(=O)C(=O)O)cc(C)c1Oc1ccc(O)c2c1CCC2  -6.44%
10. CCCCNC(=O)NCCCC  -13.4%

In order of falling “activity change, negative = cytotoxicity” value:
1. O=C(CCCN1CCN(c2ccc(F)cc2)CC1)NC1c2ccccc2CSc2ccccc21 (stereo not drawn)  4.85% [at 30.3 µM]
2. CCCCC/C=C\C/C=C\CCCCCCCC(=O)NC(C)c1ccccc1 (stereo not drawn)  1.04% [at 30.3 µM]
3. CC(=O)OCC(=O)[C@@]1(O)[C@H](OC(C)=O)C[C@H]2[C@@H]3CCC4=CC(=O)C=C[C@]4(C)[C@@]3(F)[C@@H](O)C[C@@]21C  0.74% [at 30.3 µM]
4. Cc1c(-c2ccccc2)oc2c(C(=O)OCCN3CCCCC3)cccc2c1=O  0.0302% [at 30.3 µM]
5. CCOc1ccccc1OCC1CNCCO1 (stereo not drawn)  -0.102% [at 30.3 µM]
6. CCCCCCCCCCCCCCCCCCNC(=O)OC1CCN(C(=O)OC[C@H](COC(=O)N(Cc2cccc[n+]2CC)C(=O)c2ccccc2OC)OC)CC1  -4.07% [at 30.3 µM]
7. CCC[C@@H]1C[C@@H](C(=O)N[C@@H]([C@H]2O[C@H](SC)[C@H](O)[C@@H](O)[C@H]2O)[C@@H](C)O)N(C)C1  -7.95% [at 30.3 µM]
8. CC(COc1ccccc1)NN (stereo not drawn)  -11.7% [at 30.3 µM]

test: p53 small molecule agonists, cell-based qHTS assay (AID 1963582; active means well fitted activation curve with a large enough effect in the signal ratio in the repeat runs, not every such curve was filed as active; the % refers to the signal ratio; further: potency means the concentration at half of the fitted maximal effect); details: HCT-116 p53RE-bla reporter, beta-lactamase FRET ratio, 16 h; series mostly up to 66 µM; activation: at the top concentration
Summary of the method: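 Beta-lactamase reporter cells (p53RE-bla) treated with compounds for 16 h at 37 C; FRET substrate, 2 h, room temperature; fluorescence intensity.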

In order of rising “activation” value:
1. O=C(O)c1c2ccccc2cc2ccccc12  -6%
2. O=S(=O)(Oc1ccc(Cl)cc1)c1ccccc1  -3.82%
3. CCc1ncc(C)[nH]1  -0.59%
4. CCCCNC(=O)NCCCC  -0.256%
5. CSC(=O)c1cccc2nnsc12  -0.0018%
6. ClCCOCCOCCCl  0.177%
7. CC1=CC(C)C(C=O)C(C)C1 (stereo not drawn)  1.56%
8. OCCCS  2.54%
9. Cc1cc(NC(=O)C(=O)O)cc(C)c1Oc1ccc(O)c2c1CCC2  2.89%
10. CNCc1cc(F)ccc1Oc1ccc(Cl)c(Cl)c1  9.02%

For O=c1[nH]c(=O)n([C@H]2C[C@H](O)[C@@H](CO)O2)cc1F, the Potency was 0.446 µM (active).
With CCc1c2c(nc3ccc(OC(=O)N4CCC(N5CCCCC5)CC4)cc13)-c1cc3c(c(=O)n1C2)COC(=O)[C@]3(O)CC the Potency was 5 µM (active).

In order of falling “activation” value:
1. COc1ccc(S(=O)(=O)Nc2nnc(CC(C)C)s2)cc1  0.529% [at 30.3 µM]
2. CCCNC(C)C(=O)Nc1c(C)csc1C(=O)OC (stereo not drawn)  0.0274% [at 30.3 µM]
3. CC(=O)/C=C/C=C1/C2CCC(C2)C1(C)C (stereo not drawn)  0.0091% [at 30.3 µM]
4. Cc1coc2ccccc2c1=O  -1.61% [at 30.3 µM]
5. NS(=O)(=O)c1ccc(C(=O)O)cc1  -1.71% [at 30.3 µM]
6. COc1cc(-c2ccc(=O)[nH]n2)ccc1OC(F)F  -6.38% [at 30.3 µM]
